Assay outcomes (PubChem BioAssay)
GIRK2 act: activators of NPY4-receptor-primed GIRK2 channels, summary, cell-based, HEK293, thallium flux; activation (% efficacy), % for hits at 37.5 µM; G protein-activated inward rectifier potassium channel 2 (Homo sapiens), P48051; 34,000 tested, under 10 active; HEK293 GIRK2/NPY4 cells, thallium flux fluorescence;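 active = primary screen hit, no activity in plain HEK293 cells, and in GIRK2-only cells above 5% efficacy rising with concentration; inactive = the rest, including fluorescent compounds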;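 also: efficacy is normalized control-subtracted fluorescence 15 s after thallium addition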
AMPAR-TARP mod: modulators of GluA2-stargazin AMPA receptor complexes, primary screen, cell-based, membrane potential dye; calls only at 30 µM; HEK293 GluA2+stargazin, membrane potential dye (FDSS), glutamate EC50; hits were called plate by plate, in both directions; Voltage-dependent calcium channel gamma-2 subunit (Mus musculus) + Glutamate receptor 2 …; hit rate 3.5% among 40,000;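 active = any of four per-well response measures lying three or more SD from its plate-wide compound average, in either direction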
Target sequence (O88602 whole entry, looked up): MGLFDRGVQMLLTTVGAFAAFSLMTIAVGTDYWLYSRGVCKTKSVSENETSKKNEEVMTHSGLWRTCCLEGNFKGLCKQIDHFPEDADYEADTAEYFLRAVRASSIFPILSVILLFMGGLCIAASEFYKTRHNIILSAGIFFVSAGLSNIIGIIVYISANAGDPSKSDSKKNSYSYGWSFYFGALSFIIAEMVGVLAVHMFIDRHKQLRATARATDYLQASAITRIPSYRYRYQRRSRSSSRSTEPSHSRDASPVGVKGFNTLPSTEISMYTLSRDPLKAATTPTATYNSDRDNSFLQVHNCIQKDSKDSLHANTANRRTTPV
Target sequence (P19491 whole entry, looked up): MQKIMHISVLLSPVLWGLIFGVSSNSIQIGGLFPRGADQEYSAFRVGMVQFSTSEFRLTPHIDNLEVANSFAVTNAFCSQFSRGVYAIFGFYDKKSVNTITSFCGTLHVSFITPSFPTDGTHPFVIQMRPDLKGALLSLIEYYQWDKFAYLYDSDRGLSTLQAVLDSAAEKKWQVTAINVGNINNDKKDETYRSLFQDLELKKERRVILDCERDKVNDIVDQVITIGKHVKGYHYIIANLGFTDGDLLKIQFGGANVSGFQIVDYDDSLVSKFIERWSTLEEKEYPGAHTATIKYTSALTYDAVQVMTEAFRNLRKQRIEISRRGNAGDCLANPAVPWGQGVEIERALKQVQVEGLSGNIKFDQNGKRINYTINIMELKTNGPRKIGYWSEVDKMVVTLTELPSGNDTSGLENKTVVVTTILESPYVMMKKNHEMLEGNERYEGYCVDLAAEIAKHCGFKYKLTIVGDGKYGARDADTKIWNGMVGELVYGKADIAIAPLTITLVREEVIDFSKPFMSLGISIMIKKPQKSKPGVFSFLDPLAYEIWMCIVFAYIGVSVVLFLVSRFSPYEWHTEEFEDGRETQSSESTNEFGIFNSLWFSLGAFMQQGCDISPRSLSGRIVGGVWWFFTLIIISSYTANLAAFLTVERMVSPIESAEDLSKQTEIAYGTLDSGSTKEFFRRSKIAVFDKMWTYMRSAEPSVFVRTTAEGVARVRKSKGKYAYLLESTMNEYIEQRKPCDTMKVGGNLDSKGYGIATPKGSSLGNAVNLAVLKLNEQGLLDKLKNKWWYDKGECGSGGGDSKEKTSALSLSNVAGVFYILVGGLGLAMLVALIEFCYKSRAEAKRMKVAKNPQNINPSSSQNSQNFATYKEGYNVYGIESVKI
Each line names hits and unclear results; the compound was inactive in the other large screens. The full list was thinned out, with hits kept by preference.

O=C(NCCN1CCOCC1)C(=O)Nc1ccc(F)c([N+](=O)[O-])c1	none
CC(=O)c1cccc(NC(=O)c2ccc(=O)n(Cc3cccc([N+](=O)[O-])c3)c2)c1	AMPAR-TARP mod active
O=S(=O)(Cc1ccccc1)NCC(c1ccco1)N1CCOCC1 (stereo not given)	none
CC1(C)CC(=O)C(C(C2=C(O)CC(C)(C)CC2=O)c2ccc([N+](=O)[O-])o2)=C(O)C1	none (no result: GIRK2 act)
CCn1c(=O)c2c(nc3n(-c4cc(OC)ccc4OC)c(-c4ccccc4)cn23)n(C)c1=O	none
Cc1cccc(C)c1NC(=O)COc1ccc2c(C)cc(=O)oc2c1C	none (no result: GIRK2 act)
Cn1cccc1C(CNC(=O)c1ccc2ccccc2c1)N1CCCC1 (stereo not given)	none
Cc1ccc(C(CNC(=O)c2ccccc2C)N2CCOCC2)cc1 (stereo not given)	AMPAR-TARP mod active
O=C(NCCCn1cccc1)c1ccccc1Oc1ccccc1	none
Cc1cc(C(=O)Nc2ccc3c(c2)OCC(C)(C)C(=O)N3C)c(C)o1	none
O=C(c1ccc2c(c1)OCCO2)N(CCCn1ccnc1)c1nc2c(F)cccc2s1	none
CC(=O)c1ccccc1OCC(O)CN1CCN(c2ccccc2F)CC1 (stereo not given)	none
COc1cc(C(=O)Nn2cnc3c(cnn3C(C)(C)C)c2=O)cc(OC)c1OC	none
Cc1nnsc1C(=O)Nc1ccc2c(c1)N(C(=O)c1ccco1)CC2	AMPAR-TARP mod active
COc1ccc(S(=O)(=O)N2CCCCC2CC(=O)NCc2ccccc2OC)cc1 (stereo not given)	none (no result: GIRK2 act)
O=S(=O)(NCCNc1ccc(Nc2ccccn2)nn1)c1ccc(F)cc1	none
O=S(=O)(Nc1ccc(Br)cc1)N1CCCCCC1	AMPAR-TARP mod active (no result: GIRK2 act)
Nc1c(C(=O)NCc2ccccc2)nnn1-c1ccc(Br)cc1	none
COc1cc(S(=O)(=O)Nc2cc(Cl)ccc2O)ccc1Cl	AMPAR-TARP mod active
CC1=C(C(=O)OC(C)(C)C)C(c2ccccc2F)NC(=O)N1 (stereo not given)	AMPAR-TARP mod active (no result: GIRK2 act)
Cn1nc(-c2cccc(NC(=O)Nc3ccccc3)c2)ccc1=O	none
COc1ccc(C)cc1NC(=O)Cn1cc(-c2ccccc2)c(N(C)C)n1	none
CCOC(=O)c1oc2ccccc2c1NC(=O)CCCS(=O)(=O)c1ccccc1	none
COc1cccc2cc(C(=O)Nc3nnc(-c4cc(C)nn4C)o3)oc12	AMPAR-TARP mod active
COc1cccc(N2CC(c3nc4ccccc4n3Cc3ccccc3Cl)CC2=O)c1 (stereo not given)	AMPAR-TARP mod active (no result: GIRK2 act)
Cc1c(C)c(C)c(S(=O)(=O)NCCC(O)c2ccco2)c(C)c1C (stereo not given)	AMPAR-TARP mod active
COc1cc(NC(=O)c2ccc(Br)o2)ccc1N1CCCC1=O	none
O=C(Cn1c(=O)oc2ccccc21)N1CCC2(CC1)OCCN2S(=O)(=O)c1ccc(Cl)cc1	none (no result: AMPAR-TARP mod)
O=C(CCCCn1c(=O)[nH]c2ccccc2c1=O)NC1CCCCC1	none
O=S(=O)(CCCOc1ccc(F)cc1)NC1CCN(Cc2ccccc2)CC1	AMPAR-TARP mod active
O=C(Cc1ccc(NC(=O)c2c(F)cccc2Cl)cc1)NCc1cccs1	none
Cc1ccnc(NC(=O)c2ccc(=O)n(Cc3cccc([N+](=O)[O-])c3)c2)c1	AMPAR-TARP mod active
COc1cccc(OCCOCC(O)CN2CCN(c3ccccc3F)CC2)c1 (stereo not given)	AMPAR-TARP mod active (no result: GIRK2 act)
CCCc1c(C(=O)NC2CCCC2)nnn1-c1ccc(Cl)cc1	AMPAR-TARP mod active
COc1cn(CC(=O)Nc2cc(C)cc(C)c2)c(CSc2ccc(Cl)cc2)cc1=O	none
Cc1cc(C)c2c(n1)nn1c(NCCC3=CCCCC3)cc(C)nc21	none
O=C(COc1ccccc1)NCCOc1ccc2nnc(-c3cccc(F)c3)n2n1	none (no result: GIRK2 act)
Cc1cc(C)n(-c2nc3c(c(=O)n2CC(=O)NCc2ccco2)CCCC3)n1	AMPAR-TARP mod active
COc1ccc(Cl)cc1C(=O)NCC(O)(c1ccccc1)C1CC1 (stereo not given)	AMPAR-TARP mod active (no result: GIRK2 act)
O=C(NCC(c1cccs1)N1CCOCC1)Nc1ccccc1C(F)(F)F (stereo not given)	none
CC(C)CCn1c(C2CC(=O)N(Cc3ccc(F)cc3)C2)nc2ccccc21 (stereo not given)	none (no result: GIRK2 act)
CS(=O)(=O)c1ccc(CC(=O)Nc2ccccc2Oc2ccccc2)cc1	AMPAR-TARP mod active (no result: GIRK2 act)
COc1ccc(C(=O)NCC(c2ccc(F)cc2)N2CCOCC2)cc1 (stereo not given)	none (no result: GIRK2 act)
COc1cccc(C(=O)NCCS(=O)(=O)N2CCOCC2)c1	none (no result: GIRK2 act)
Cc1cccnc1NC(=O)c1ccc(=O)n(Cc2cccc([N+](=O)[O-])c2)c1	AMPAR-TARP mod active
COc1ccc(-n2nnnc2SCCC(=O)Nc2nccs2)cc1	none
CC(C)CCNC(=O)CCCCn1c(=O)c2ccccc2n(CC(=O)NCc2ccccc2)c1=O	AMPAR-TARP mod active (no result: GIRK2 act)
COc1ccccc1CNC(=O)C(=O)NCCC1CCCCN1S(=O)(=O)c1ccccc1 (stereo not given)	AMPAR-TARP mod active (no result: GIRK2 act)
CC(C)OC(=O)C1(C(=O)OC(C)C)CC(CO)(CO)C1	none (no result: GIRK2 act)
COc1ccc(NC(=O)Nc2ccc3c(c2)N(C(=O)C(C)C)CCC3)cc1	none (no result: AMPAR-TARP mod)
COc1ccc(NC(=O)N2CCC(c3ccsc3)CC2)cc1	none (no result: GIRK2 act)
Cc1cc(-c2nnc(NC(=O)/C=C/c3ccccc3)o2)nn1C	none
Cc1cnn(C)c1C(=O)N(Cc1cccnc1)c1nc2ccc(Cl)cc2s1	none (no result: AMPAR-TARP mod)
CCc1ccc(S(=O)(=O)NCCCn2nc(-c3ccc(OC)cc3)ccc2=O)s1	AMPAR-TARP mod active
Cc1nc(NCCNC(=O)Nc2cccc(C)c2C)cc(N2CCOCC2)n1	none (no result: AMPAR-TARP mod)
Cc1ccc2nc(NC(=O)CN3CCC(c4nnc(-c5ccco5)o4)CC3)sc2c1	none
O=S(=O)(NC1CCCC1)c1cccc2cnccc12	AMPAR-TARP mod active
COCCCN1COc2ccc3c(=O)c(-c4ccc(OC)c(OC)c4)c(C)oc3c2C1	none
CCC(=O)N1CCc2ccc(NC(=O)Nc3ccccc3F)cc2C1	none
CS(=O)(=O)c1ccc(CC(=O)N2CCN(c3nc4c(Cl)cccc4s3)CC2)cc1	none (no result: GIRK2 act)
O=C(CCSc1ccccc1)N1CCN(c2ccc(-c3ccccn3)nn2)CC1	none
COC(=O)c1ccc(C(=O)Nc2nnc(-c3cc(C)n(C)n3)o2)cc1	none
COc1cccc(-c2ccc(=O)n(CCCC(=O)Nc3c(C)cccc3C)n2)c1	none
CS(=O)(=O)c1ccc(CC(=O)Nc2nc(-c3ccc(Oc4ccccc4)cc3)cs2)cc1	none (no result: GIRK2 act)
CC(=O)c1sc(NC(=O)c2ccc(S(=O)(=O)C(C)C)cc2)nc1C	AMPAR-TARP mod active (no result: GIRK2 act)
COc1cccc2cc(-c3cn(-c4cccc(C(F)(F)F)c4)c(=S)[nH]3)c(=O)oc12	none
CC(C)S(=O)(=O)c1ccc(C(=O)Nc2nc(-c3ccc(Cl)s3)cs2)cc1	none (no result: GIRK2 act)
CCOc1ccc(-n2nnnc2SC(C)C(=O)Nc2ccccc2F)cc1 (stereo not given)	AMPAR-TARP mod active (no result: GIRK2 act)
CCOC(=O)c1ccc2nc(C)cc(Nc3cccc([N+](=O)[O-])c3)c2c1	AMPAR-TARP mod active (no result: GIRK2 act)
CCn1c(=O)c([N+](=O)[O-])c(N(CCO)Cc2ccccc2)c2ccccc21	none
COC(=O)N1CCC(CNC(=O)C(=O)NCc2ccccc2Cl)CC1	none
COc1ccc(-n2nnnc2SC(C)C(=O)Nc2ccc(C(=O)O)cc2)cc1 (stereo not given)	AMPAR-TARP mod active (no result: GIRK2 act)
Cc1ccc(-n2nc3c(c2-n2cccc2)CN(C(=O)c2ccsc2)C3)cc1	AMPAR-TARP mod active
CCOc1ccc2ccccc2c1C(=O)NCC(c1cccc(OC)c1)N1CCOCC1 (stereo not given)	AMPAR-TARP mod active
COc1ccccc1N1CCN(CCNS(=O)(=O)c2ccc(C)c(C)c2)CC1	none (no result: GIRK2 act)
